Results from PubChem BioAssay (Tox21).
Values without a mark were called inactive. Inconclusive results are not listed. A call without a number means that no potency is given here. The source made the active and inactive calls. Unless noted, the call rests on the fitted dose curve.

Assays:
[1] = target: KiSS-1 receptor (Homo sapiens) (UniProt Q969F8); assay: Human kisspeptin (KISS1R) small molecule agonists, calcium flux assay in KISS1R-HEK293 cells (AID 1920064; active means well fitted activation curve with a large enough effect in the repeat runs)
How it was run: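 After overnight (18 h) culture at 37 C/5% CO2, human KISS1R-HEK293 cells received calcium dye for 1 h, then test compound; emission at 540 nm (excitation 480 nm) was tracked for 3 min.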

[2] = G protein-coupled receptor (GPCR) small molecule agonists, calcium flux assay: HEK293 wild type cell line counter screen (AID 1920065)
How it was run: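 Following 18 h incubation at 37 C/5% CO2, plates got calcium dye for 1 h; compounds, ATP or DMSO were then pinned in and fluorescence followed kinetically (480/540 nm).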

[3] = p53 small molecule agonists, cell-based qHTS assay with human liver microsomes (AID 1963577);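 further: p53 response element beta-lactamase reporter cells with liver microsomes plus NADPH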
How it was run: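 16 h, 37 C exposure of p53RE-bla cells to compounds with human liver microsomes and NADPH (0.5 mg/mL final each); detection via LiveBLAzer mixture, 2 h dark at room temperature.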

[4] = target: 5-hydroxytryptamine receptor 2A (Homo sapiens) (UniProt P28223); assay: 5-hydroxytryptamine receptor 2A (HTR2A) small molecule antagonists, cell-based qHTS assay (AID 1963586); further: nearly all actives have a fitted effect of over 45% in size
How it was run: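 CHO cells stably expressing human HTR2A were plated for 18 h at 37 C, then loaded with calcium dye for 1 h. Compounds were preincubated 5 min at room temperature before DOI (4 nM solution) was added. Kinetic fluorescence was read for 3 min.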

[5] = target: 5-hydroxytryptamine receptor 2A (Homo sapiens) (UniProt P28223); assay: 5-hydroxytryptamine receptor 2A (HTR2A) small molecule agonists, cell-based qHTS assay (AID 1963587); further: nearly all actives have a fitted effect of over 30% in size; further: potency means the concentration at half of the fitted maximal effect
How it was run: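 CHO cells stably expressing human HTR2A, plated 18 h, loaded with calcium dye 1 h at 37 C. Agonist mode: compounds added and intracellular calcium fluorescence recorded kinetically for 2 min at 1 sec intervals.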

[6] = target: Muscarinic acetylcholine receptor M1 (Homo sapiens) (UniProt P11229); assay: Cholinergic receptor muscarinic 1 (CHRM1) small molecule antagonists, cell-based qHTS assay (AID 1963588); further: nearly all actives have a fitted effect of over 40% in size
How it was run: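 Compounds were tested at 15 concentrations in three independent runs. Dye-loaded CHRM1-CHO cells were exposed 5 min at room temperature before stimulation by acetylcholine added at 50nM. Intracellular calcium was read kinetically on FDSS for 3 min.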

[7] = cAMP Responsive Elements (CRE) small molecule agonists, cell-based qHTS assay (AID 1963590)
How it was run: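 Test agents in DMSO were incubated 3 h at 37 C/5% CO2 with CRE-bla HEK 293T cells seeded 18 h earlier; LiveBLAzer B/G FRET substrate was added and read after 2 h at room temperature.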

[8] = target: Beta-2 adrenergic receptor (Homo sapiens) (UniProt P07550); assay: Adrenergic beta2 receptor (ADRB2) small molecule antagonists, cell-based qHTS assay (AID 1963592); further: series mostly up to about 92 µM; nearly all actives have a fitted effect of over 50% in size
How it was run: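 Assay format: CHO-ADRB2 cells, 18-20hr seeding at 37C/5% CO2, then compound plus 1nM isoproterenol agonist mix for 0.5hr RT. Homogeneous time-resolved fluorescence cAMP detection after 1hr, expressed as 665/615 nm ratio.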

[9] = target: Beta-2 adrenergic receptor (Homo sapiens) (UniProt P07550); assay: Adrenergic beta2 receptor (ADRB2) small molecule agonists, cell-based qHTS assay (AID 1963593);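 further: CHO cells stably overexpressing human ADRB2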
How it was run: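 CHO cells stably over-expressing ADRB2 were plated overnight at 37C, then dosed with compounds plus a stimulation mix containing 100uM IBMX and 25uM Ro-20-1724 for 0.5hr at room temperature. cAMP was measured by HTRF competition, 1hr.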

[10] = target: Gonadotropin-releasing hormone receptor (Homo sapiens) (UniProt P30968); assay: Human gonadotropin-releasing hormone receptor (GnRHR) small molecule agonists, calcium flux assay in GnRHR-HEK293 cells (AID 1920063); further: nearly all actives have a fitted effect of over 35% in size
How it was run: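 Stable human GnRHR HEK293 line. 18 h plating, then calcium dye for 1 h at 37 C. Agonist-mode compound addition from DMSO stocks; fluorescence monitored 3 min.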

[11] = p53 small molecule agonists, cell-based qHTS assay with rat liver microsomes (AID 1963578)
How it was run: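 With rat liver microsomes and NADPH present (0.5 mg/mL final each), p53RE-bla cells are treated with compound for 16 h at 37 C. LiveBLAzer detection mixture is then applied for 2 h at room temperature in the dark.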

[12] = p53 small molecule agonists, cell-based qHTS assay with human liver microsomes: qHTS cell viability counter screen (AID 1963579); further: nearly all actives have a fitted effect of over 45% in size; further: potency means the concentration at half of the fitted maximal effect
How it was run: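 In this multiplexed counter screen, the reporter plates were subsequently treated with CellTiter-Glo so that cell viability, reflected by luminescence, could be recorded for p53RE-bla cells dosed 16 h with compounds under microsomal activation (HLM and NADPH).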

[13] = p53 small molecule agonists, cell-based qHTS assay with rat liver microsomes: qHTS cell viability counter screen (AID 1963580); further: nearly all actives have a fitted effect of over 45% in size
How it was run: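 After the beta-lactamase ratio was read, CellTiter-Glo was added to the same wells and luminescence measured at 30 min; cells had been treated 16 h at 37 C with compounds, rat liver microsomes and NADPH (0.5 mg/mL final each).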

[14] = p53 small molecule agonists, cell-based qHTS assay (AID 1963582; active means well fitted activation curve with a large enough effect in the signal ratio in the repeat runs, not every such curve was filed as active; the % refers to the signal ratio)
How it was run: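 Measured: fluorescence from cleaved LiveBLAzer substrate. System: p53RE-bla cells, 16 h compound treatment at 37 C, 2 h substrate step at room temperature.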

[15] = target: Muscarinic acetylcholine receptor M1 (Homo sapiens) (UniProt P11229); assay: Cholinergic receptor muscarinic 1 (CHRM1) small molecule agonists, cell-based qHTS assay (AID 1963589); further: nearly all actives have a fitted effect of over 35% in size
How it was run: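 Kinetic fluorescence (1 s intervals) of calcium-sensitive dye in human M1 CHO cells after compound addition; cells pre-incubated 18 h at 37 C/5% CO2 and dye-loaded 1 h.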

[16] = cAMP Responsive Elements (CRE) small molecule antagonists, cell-based qHTS assay (AID 1963591; active means well fitted inhibition curve with a large enough effect in the signal ratio in the repeat runs, not every such curve was filed as active; the % refers to the signal ratio)
How it was run: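 Reporter line CRE-bla HEK 293T in dialyzed-FBS DMEM; cells preincubated 18 h, treated 3 h with compound plus NKH477 (0.25 uM final); LiveBLAzer FRET, 2 h RT.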

[17] = target: D(2) dopamine receptor (Homo sapiens) (UniProt P14416); assay: Dopamine D2 receptor (DRD2) small molecule agonists, cell-based qHTS assay (AID 1963594); further: nearly all actives have a fitted effect of over 35% in size
How it was run: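 HEK293 cells stably expressing human DRD2, pre-treated with PDE inhibitor Ro20-1724 (0.1 mM final) and compound 10 min at room temperature, then stimulated with NKH477 (200nM […]) for 30 min. cAMP read by HTRF (665/620 nm).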

[18] = target: D(2) dopamine receptor (Homo sapiens) (UniProt P14416); assay: Dopamine D2 receptor (DRD2) small molecule antagonists, cell-based qHTS assay (AID 1963595; active means well fitted inhibition curve with a large enough effect in the signal ratio in the repeat runs, with a control signal flat; the % refers to the signal ratio; further: potency means the concentration at half of the fitted maximal effect)
How it was run: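 Cells were plated and grown for 24 h at 37 °C. Ro20-1724 (0.1 mM final) went in first, then compound for 10 min. NKH477 (200 nM) with quinpirole (12 nM) followed for 30 min at RT, then HTRF detection reagents for 1 h.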

[19] = p53 small molecule agonists, cell-based qHTS assay: qHTS cell viability counter screen (AID 1963581); further: nearly all actives have a fitted effect of over 45% in size
How it was run: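 qHTS counter screen: 16 h compound exposure at 37 C of p53RE-bla HCT-116 cells (4,000 per well, seeded 5 h prior), cell viability by ATP luminescence.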

Sequence of D(2) dopamine receptor (Homo sapiens) (P14416 whole entry, looked up): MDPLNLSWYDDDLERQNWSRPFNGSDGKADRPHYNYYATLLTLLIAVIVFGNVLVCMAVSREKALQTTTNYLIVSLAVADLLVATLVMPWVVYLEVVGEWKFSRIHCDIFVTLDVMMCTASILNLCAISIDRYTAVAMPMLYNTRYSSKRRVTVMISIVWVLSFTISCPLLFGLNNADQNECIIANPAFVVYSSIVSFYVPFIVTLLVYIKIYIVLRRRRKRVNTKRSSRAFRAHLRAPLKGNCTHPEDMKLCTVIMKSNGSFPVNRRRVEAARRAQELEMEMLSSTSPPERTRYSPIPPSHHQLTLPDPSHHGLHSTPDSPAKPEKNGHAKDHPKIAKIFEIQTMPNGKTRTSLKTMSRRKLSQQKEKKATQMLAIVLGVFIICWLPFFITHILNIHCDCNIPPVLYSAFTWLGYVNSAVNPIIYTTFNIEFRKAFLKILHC
Sequence of KiSS-1 receptor (Homo sapiens) (Q969F8 whole entry, looked up): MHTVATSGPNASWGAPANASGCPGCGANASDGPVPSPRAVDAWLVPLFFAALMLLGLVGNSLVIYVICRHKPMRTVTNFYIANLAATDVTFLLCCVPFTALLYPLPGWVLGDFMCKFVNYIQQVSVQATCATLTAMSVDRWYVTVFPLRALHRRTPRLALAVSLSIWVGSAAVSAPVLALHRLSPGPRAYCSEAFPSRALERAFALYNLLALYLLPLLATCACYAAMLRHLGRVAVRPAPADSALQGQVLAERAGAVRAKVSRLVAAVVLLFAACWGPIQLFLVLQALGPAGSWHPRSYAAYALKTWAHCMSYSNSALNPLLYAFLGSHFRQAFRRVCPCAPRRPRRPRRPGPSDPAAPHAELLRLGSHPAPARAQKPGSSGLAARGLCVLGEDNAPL
Sequence of Beta-2 adrenergic receptor (Homo sapiens) (P07550 whole entry, looked up): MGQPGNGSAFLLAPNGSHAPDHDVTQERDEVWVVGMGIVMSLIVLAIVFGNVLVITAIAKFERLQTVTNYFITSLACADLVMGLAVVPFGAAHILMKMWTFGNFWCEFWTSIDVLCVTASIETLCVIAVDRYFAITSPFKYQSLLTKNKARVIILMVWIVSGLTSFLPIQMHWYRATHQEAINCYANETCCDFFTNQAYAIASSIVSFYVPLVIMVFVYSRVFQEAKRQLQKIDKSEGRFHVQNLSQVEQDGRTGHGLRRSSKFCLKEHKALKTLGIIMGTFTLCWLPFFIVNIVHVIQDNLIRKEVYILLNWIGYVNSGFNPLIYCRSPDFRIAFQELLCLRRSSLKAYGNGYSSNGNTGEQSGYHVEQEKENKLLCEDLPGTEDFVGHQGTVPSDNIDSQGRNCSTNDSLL
Sequence of Muscarinic acetylcholine receptor M1 (Homo sapiens) (P11229 whole entry, looked up): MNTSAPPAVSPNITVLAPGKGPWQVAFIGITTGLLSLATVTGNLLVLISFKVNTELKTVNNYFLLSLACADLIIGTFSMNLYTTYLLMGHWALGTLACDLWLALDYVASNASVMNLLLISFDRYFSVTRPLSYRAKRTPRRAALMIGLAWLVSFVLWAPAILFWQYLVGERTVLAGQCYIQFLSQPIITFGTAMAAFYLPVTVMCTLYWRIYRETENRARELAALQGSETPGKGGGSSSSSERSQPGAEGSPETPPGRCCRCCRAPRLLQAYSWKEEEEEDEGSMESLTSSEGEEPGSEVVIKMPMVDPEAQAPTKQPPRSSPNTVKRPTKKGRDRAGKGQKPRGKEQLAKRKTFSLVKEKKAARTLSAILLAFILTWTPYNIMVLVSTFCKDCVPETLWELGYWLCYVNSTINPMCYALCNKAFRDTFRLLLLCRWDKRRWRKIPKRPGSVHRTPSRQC
Sequence of 5-hydroxytryptamine receptor 2A (Homo sapiens) (P28223 whole entry, looked up): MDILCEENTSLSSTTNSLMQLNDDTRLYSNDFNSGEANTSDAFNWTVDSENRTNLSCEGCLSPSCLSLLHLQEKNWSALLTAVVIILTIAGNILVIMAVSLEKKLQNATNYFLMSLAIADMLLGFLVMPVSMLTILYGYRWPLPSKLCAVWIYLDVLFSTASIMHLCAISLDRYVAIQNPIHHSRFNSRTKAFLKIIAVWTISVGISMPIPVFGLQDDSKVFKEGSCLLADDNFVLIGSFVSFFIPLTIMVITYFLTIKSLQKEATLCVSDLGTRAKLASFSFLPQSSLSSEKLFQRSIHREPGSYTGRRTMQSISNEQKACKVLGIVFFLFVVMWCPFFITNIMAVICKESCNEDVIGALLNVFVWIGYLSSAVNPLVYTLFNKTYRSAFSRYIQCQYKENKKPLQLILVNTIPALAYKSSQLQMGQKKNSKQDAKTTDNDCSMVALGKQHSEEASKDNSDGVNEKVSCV
Sequence of Gonadotropin-releasing hormone receptor (Homo sapiens) (P30968 whole entry, looked up): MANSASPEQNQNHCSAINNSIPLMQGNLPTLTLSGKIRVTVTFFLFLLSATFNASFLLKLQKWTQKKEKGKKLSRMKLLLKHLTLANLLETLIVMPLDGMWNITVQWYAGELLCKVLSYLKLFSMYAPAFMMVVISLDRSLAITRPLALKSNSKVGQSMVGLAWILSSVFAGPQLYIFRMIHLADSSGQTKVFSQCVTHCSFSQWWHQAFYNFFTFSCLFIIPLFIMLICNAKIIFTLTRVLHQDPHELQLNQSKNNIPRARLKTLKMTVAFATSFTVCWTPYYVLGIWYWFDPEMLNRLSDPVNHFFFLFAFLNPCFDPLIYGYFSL

COc1cccc2c1C(=O)c1c(O)c3c(c(O)c1C2=O)C[C@@](O)(C(=O)CO)CC3OC1CC(N2CCOC(OC)C2)C(O)C(C)O1 (stereo not given in full)
Potency [1]: inactive | Potency [2]: inactive | Potency [3]: inactive | Potency [4]: inactive | Potency [5]: 16.9 µM (active) | Potency [6]: inactive | Potency [7]: inactive | Potency [8]: inactive | Potency [9]: inactive

Cc1cc(C)nc(Nc2ccccc2)n1
Potency [10]: inactive | Potency [2]: inactive | Potency [3]: inactive | Potency [11]: inactive | Potency [12]: inactive | Potency [13]: inactive | Potency [14]: inactive | Potency [5]: inactive | Potency [15]: inactive | Potency [7]: inactive | Potency [16]: inactive | Potency [8]: inactive | Potency [17]: inactive

IC(I)=C(I)I
Potency [1]: inactive | Potency [2]: inactive | Potency [3]: inactive | Potency [12]: 16.2 µM (active) | Potency [5]: inactive | Potency [6]: inactive | Potency [15]: inactive | Potency [17]: inactive | Potency [18]: 54.5 µM (active)

CC(=O)[O-].CC(=O)[O-].CC(=O)[O-].[Cr+3]
Potency [1]: inactive | Potency [2]: inactive | Potency [19]: inactive | Potency [4]: inactive | Potency [5]: inactive | Potency [6]: inactive | Potency [16]: inactive | Potency [17]: inactive | Potency [18]: inactive

O=CNC(N1CCN(C(NC=O)C(Cl)(Cl)Cl)CC1)C(Cl)(Cl)Cl (stereo not given)
Potency [1]: inactive | Potency [2]: inactive | Potency [3]: inactive | Potency [11]: inactive | Potency [13]: inactive | Potency [14]: inactive | Potency [4]: inactive | Potency [5]: inactive | Potency [15]: inactive | Potency [8]: inactive | Potency [17]: inactive | Potency [18]: inactive

Cc1ncc(C[n+]2csc(CCO)c2C)c(N)n1
Potency [1]: inactive | Potency [2]: inactive | Potency [3]: inactive | Potency [11]: inactive | Potency [19]: inactive | Potency [4]: inactive | Potency [5]: inactive | Potency [15]: inactive | Potency [7]: inactive | Potency [16]: inactive | Potency [8]: inactive | Potency [17]: inactive | Potency [18]: inactive

C[C@H]1CC[C@@H]2[C@@H](C)[C@H]3[C@H](C[C@H]4[C@@H]5CC=C6CC(O[C@@H]7O[C@H](CO)[C@H](O)[C@H](O[C@@H]8O[C@H](CO)[C@@H](O)[C@H](O)[C@H]8O)[C@H]7O[C@H]7O[C@@H](C)[C@H](O)[C@@H](O)[C@H]7O)CC[C@]6(C)[C@H]5CC[C@]34C)N2C1 (stereo not given in full)
Potency [1]: inactive | Potency [2]: inactive | Potency [12]: inactive | Potency [13]: inactive | Potency [19]: inactive | Potency [4]: inactive | Potency [5]: 63.7 µM (active) | Potency [6]: inactive | Potency [15]: inactive | Potency [7]: inactive | Potency [16]: inactive | Potency [8]: inactive | Potency [9]: inactive | Potency [18]: inactive

O=C1NCN(c2ccccc2)C12CCN(CC1COc3ccccc3O1)CC2 (stereo not given)
Potency [10]: inactive | Potency [2]: inactive | Potency [3]: inactive | Potency [11]: inactive | Potency [13]: inactive | Potency [19]: inactive | Potency [5]: 0.0425 µM (active) | Potency [6]: inactive | Potency [17]: inactive | Potency [18]: 0.0376 µM (active)

O=C1c2ccccc2C(=O)c2ccccc21
activation [1]: 8.4% [at 15.8 µM] | activation [3]: 1.15% [at 13.5 µM] | activation [11]: -4.38% [at 13.6 µM] | activity change, negative = cytotoxicity [12]: 2.91% [at 13.5 µM] | activity change, negative = cytotoxicity [13]: 1.32% [at 13.5 µM] | activation [14]: -1.94% [at 13.5 µM] | activation [5]: -4.26% [at 15.9 µM] | activity, negative = inhibition [6]: 2.2% [at 12.6 µM] | activation [7]: -2.22% [at 19 µM] | activity change, negative = inhibition [16]: -5.21% [at 18.9 µM] | activation [9]: -36.8% [at 19 µM] | activation [17]: -2.1% [at 19 µM]

C1=CCC=C1
Potency [1]: inactive | Potency [2]: inactive | Potency [13]: inactive | Potency [19]: inactive | Potency [4]: inactive | Potency [5]: inactive | Potency [6]: inactive | Potency [15]: inactive | Potency [7]: inactive | Potency [16]: inactive | Potency [8]: inactive | Potency [9]: inactive | Potency [17]: inactive | Potency [18]: inactive
